{
  "source": "the supplement of paper PMC8728848",
  "binders": {"B1": {"name": "GS7807E-bfa-538-23-538 (Bacteroides fragilis) (protein)", "chain": "TDSFESFNTNEAGFDNDSKKQDFNYYGIPLGIIQQGIYFNYDWGSGKNWPFQTMQNLGADLFSGYVHDFNPFNEGKNNSTYYMMDGWNGSTWDNTYGYIMPEVQKSETINEKDNIGFFGITKILKVELMHRLSDLYGPIVYTQFGSKTGSTPDTQQEAYKAFFNDLDTGIAKIREYQKANPDIESFAKFDILMPQGKRTFSEWIRFANSLRLRLAVRIAMADSKLAVAEAQKALTDEEGLLEGNDEVVAVSTSSGYTNPFGEINKAWGEVFMNANMESLLVGYEDPRMEKYFDKATGSDATSLIDYKGTYKGIRQGTGFSHKNYNGHSKSTITQQTDAVLMTPAEVWFLRAEAALRGWSSESVKDCYEKGVKASFAQWGAAGAEAYLESDRKPSDYVDAFKAANNVKAVNTLTPKWDDAAGNEDKLGRIITQKWLAMFPEGGEAWAEQRRTGYPRLFPVLVNQSEGTVDTNLGPRRLNFFVGIKTTNPEQYTQLVNALGGIDNCGTRLWWDTGRNF"}},
  "assay_in_all_cases": "glycan array binding signal (z-score within array); higher = stronger binding",
  "conditions_in_all_cases": "glycan notation: IUPAC condensed, linker removed",
  "key": {"Glc(a1-4)Glc": {"target": "Glc(a1-4)Glc", "in_short": "(§1)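 Negative Z-scores can be read as non-binding. The Z-score is calculated within each array and then averaged across arrays of one protein sequence at different concentrations or buffers and across linkers. Arrays, 3228 in all, were curated from the Consortium for Functional Glycomics database and kept only where the protein sequence was available.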"}, "GlcA(b1-3)GlcNAc": {"target": "GlcA(b1-3)GlcNAc", "in_short": "as §1"}, "[1]": {"target": "GlcNAc(a1-4)Gal(b1-4)GalNAc", "in_short": "as §1"}, "[2]": {"target": "GlcNAc(a1-4)Gal(b1-4)GlcNAc(b1-3)Gal(b1-4)GlcNAc", "in_short": "as §1"}, "[3]": {"target": "GlcNAc(b1-3)Gal(b1-4)GlcNAc(b1-3)Gal(b1-4)GlcNAc(b1-3)Gal(b1-4)GlcNAc(b1-2)Man(a1-3)[GlcNAc(b1-3)Gal(b1-4)GlcNAc(b1-3)Gal(b1-4)GlcNAc(b1-3)Gal(b1-4)GlcNAc(b1-2)Man(a1-6)]Man(b1-4)GlcNAc(b1-4)[Fuc(a1-6)]GlcNAc", "in_short": "as §1"}, "[4]": {"target": "GlcNAc(b1-3)Gal(b1-4)GlcNAc(b1-3)Gal(b1-4)GlcNAc(b1-3)Gal(b1-4)GlcNAc(b1-3)Gal(b1-4)GlcNAc(b1-2)Man(a1-3)[GlcNAc(b1-3)Gal(b1-4)GlcNAc(b1-3)Gal(b1-4)GlcNAc(b1-3)Gal(b1-4)GlcNAc(b1-3)Gal(b1-4)GlcNAc(b1-2)Man(a1-6)]Man(b1-4)GlcNAc(b1-4)[Fuc(a1-6)]GlcNAc", "in_short": "as §1"}, "[5]": {"target": "GlcNAc6S(b1-3)Gal(b1-4)GlcNAc", "in_short": "as §1"}, "[6]": {"target": "Man(a1-3)[Man(a1-6)]Man(a1-6)[Man(a1-3)]Man(b1-4)GlcNAc(b1-4)GlcNAc", "in_short": "as §1"}, "[7]": {"target": "Man(a1-3)[Man(a1-6)]Man(b1-4)GlcNAc(b1-4)GlcNAc", "in_short": "as §1"}, "[8]": {"target": "Neu5Ac(a2-3)Gal(b1-3)GalNAc6S", "in_short": "as §1"}, "[9]": {"target": "Neu5Ac(a2-3)Gal(b1-4)GlcNAc(b1-2)Man", "in_short": "as §1"}, "[10]": {"target": "Neu5Ac(a2-3)Gal(b1-4)GlcNAc(b1-2)[Neu5Ac(a2-3)Gal(b1-4)GlcNAc(b1-4)]Man(a1-3)[GlcNAc(b1-4)][Neu5Ac(a2-3)Gal(b1-4)GlcNAc(b1-2)[Neu5Ac(a2-3)Gal(b1-4)GlcNAc(b1-6)]Man(a1-6)]Man(b1-4)GlcNAc(b1-4)GlcNAc", "in_short": "as §1"}, "[11]": {"target": "Neu5Ac(a2-3)Gal(b1-4)GlcNAc(b1-2)[Neu5Ac(a2-3)Gal(b1-4)GlcNAc(b1-6)]Man(a1-6)[Neu5Ac(a2-3)Gal(b1-4)GlcNAc(b1-2)Man(a1-3)]Man(b1-4)GlcNAc(b1-4)GlcNAc", "in_short": "as §1"}, "[12]": {"target": "Neu5Ac(a2-3)Gal(b1-4)GlcNAc(b1-6)GalNAc", "in_short": "as §1"}, "[13]": {"target": "Neu5Ac(a2-6)Gal(b1-4)GlcNAc", "in_short": "as §1"}, "[14]": {"target": "Neu5Ac(a2-6)Gal(b1-4)GlcNAc(b1-2)Man(a1-3)[Neu5Ac(a2-3)Gal(b1-4)GlcNAc(b1-2)Man(a1-6)]Man(b1-4)GlcNAc(b1-4)GlcNAc", "in_short": "as §1"}, "[15]": {"target": "Neu5Ac(a2-6)Gal(b1-4)GlcNAc(b1-2)Man(a1-6)[Gal(b1-4)GlcNAc(b1-2)Man(a1-3)]Man(b1-4)GlcNAc(b1-4)GlcNAc", "in_short": "as §1"}, "[16]": {"target": "Neu5Ac(a2-6)Gal(b1-4)GlcNAc(b1-3)Gal(b1-3)GlcNAc", "in_short": "as §1"}, "[17]": {"target": "Neu5Ac(a2-6)GlcNAc(b1-4)GlcNAc(b1-4)GlcNAc", "in_short": "as §1"}, "[18]": {"target": "Neu5Ac(a2-8)Neu5Ac(a2-8)Neu5Ac(a2-3)[GalNAc(b1-4)]Gal(b1-4)Glc", "in_short": "as §1"}},
  "note": "Shown is part of a subset that was picked to be rich in the strongest signals.",
  "data": [
    {"binder": "B1", "values": [
      {"measurement": "glycan array binding signal (z-score)", "setting": "Glc(a1-4)Glc", "value": -0.685},
      {"measurement": "glycan array binding signal (z-score)", "setting": "GlcA(b1-3)GlcNAc", "value": -0.585},
      {"measurement": "glycan array binding signal (z-score)", "setting": "[1]", "value": -0.527},
      {"measurement": "glycan array binding signal (z-score)", "setting": "[2]", "value": -0.642},
      {"measurement": "glycan array binding signal (z-score)", "setting": "[3]", "value": -0.408},
      {"measurement": "glycan array binding signal (z-score)", "setting": "[4]", "value": -0.491},
      {"measurement": "glycan array binding signal (z-score)", "setting": "[5]", "value": 3.84},
      {"measurement": "glycan array binding signal (z-score)", "setting": "[6]", "value": 3.45},
      {"measurement": "glycan array binding signal (z-score)", "setting": "[7]", "value": -0.656},
      {"measurement": "glycan array binding signal (z-score)", "setting": "[8]", "value": -0.669},
      {"measurement": "glycan array binding signal (z-score)", "setting": "[9]", "value": 2.92},
      {"measurement": "glycan array binding signal (z-score)", "setting": "[10]", "value": -0.734},
      {"measurement": "glycan array binding signal (z-score)", "setting": "[11]", "value": 0.242},
      {"measurement": "glycan array binding signal (z-score)", "setting": "[12]", "value": 0.432},
      {"measurement": "glycan array binding signal (z-score)", "setting": "[13]", "value": -0.395},
      {"measurement": "glycan array binding signal (z-score)", "setting": "[14]", "value": -0.678},
      {"measurement": "glycan array binding signal (z-score)", "setting": "[15]", "value": 3.21},
      {"measurement": "glycan array binding signal (z-score)", "setting": "[16]", "value": -0.187},
      {"measurement": "glycan array binding signal (z-score)", "setting": "[17]", "value": -0.677},
      {"measurement": "glycan array binding signal (z-score)", "setting": "[18]", "value": 2.93}
    ]}
  ]
}
